Experimental findings from PubChem BioAssay (NCI) are described below.

Compounds without any hit were thinned out: in the full panel of roughly 83,000, 20% have a hit.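 Testing used 96-well plates and a 48-hour single-concentration exposure. Example: -40 means 40% of the starting cells died.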 A number with no mark means an inactive call. Active and inactive are the calls of the source.

This assay has as its system TK-10 renal. The assay is described as follows: NCI-60 one-dose screen, 48 h (100 = growth as untreated, 0 = no growth, -100 = all killed). The settings on record: 10 µM unless noted. As to the method:
Growth inhibition of the TK-10 human tumor cell line is measured as a screen for anti-cancer activity. Cells are grown in 96 well plates and exposed to the test compound for 48 hours. Compounds are tested at a single concentration, which is 10^-5 M for most compounds. The reported endpoint is percent growth (GI% or GIPRCNT), where numbers from 0 - 100% represent growth inhibition, and numbers from -100% - 0 represent cell death. For example, a value of 40 represents 60% growth inhibition. A value of 0 means no net growth occurred over the course of the experiment. A value of -40 indicates 40% of cells at the beginning of the experiment died by the end of the experiment. A value of -100 means all cells are dead at the end of the experiment.
NCI-60 Human Tumor Cell Lines Screen was performed using the standard one-dose NCI protocol, which is described in more detail at https://dtp.cancer.gov/discovery_development/nci-60/default.htm.
Compounds with GIPRCNT values below 10 were considered active. Activity score was based on GIPRCNT using the following formula: […]
Score is 0 for GIPRCNT values of 100 or above, 50 for GIPRCNT values of 0, and 100 for GIPRCNT values of -100.
`C(=C\c1nccc2c1[nH]c1ccccc12)/c1ccccc1`: the growth was 34%.
Take `Nc1nc2ccc3[nH]ncc3c2c2c1CCCC2`: the growth was 4.7% (active).
The figure for `COc1ccc2cc(-c3nn(-c4ccc(C(=O)O)cc4)cc3CO)ccc2c1` is 104%; for `O=C1C=C(O)C(=O)C(CC2=C(O)C(=O)C=C(O)C2=O)=C1O` it is 106%.
Take `COc1cc2c(cc1O)CC[C@@H]1[C@@H]2CC[C@]2(C)[C@@H](NCCN(C)C)CC[C@@H]12`: the growth was -95.8% (active).
As for `O=S(=O)(Nc1ccc(Cl)c(F)c1)c1ccc(-c2cnc(C3CC3)o2)cc1`, the growth was 45.5%.
The figure for `OCCN1CCN(c2nc(Nc3ccc(-c4nc5ccccc5[nH]4)cc3)c3cn[nH]c3n2)CC1` is -97.2% (active); for `CC(=O)O[C@H]1CC[C@]2(C)[C@H]3CC=C4[C@@H]5CC(C)(C)CC[C@]5(C(=O)NCCNCCN)CC[C@@]4(C)[C@]3(C)CC[C@H]2C1(C)C` it is -79% (active); for `CC[N+](CC)=c1sc2c(s1)C(c1ccc(Cl)cc1)Oc1ccc(Cl)cc1-2` (stereo not given) it is 44%.
The value for `O=C1OCC2=C1C(c1ccncc1)c1cc3c(cc1N2CCO)OCO3` (stereo not given) was 101%; that for `Cc1nc2c3c(-c4ccccc4)c(-c4ccccc4)oc3ncn2n1` was 108%.
As for `O=C(COc1cccc(/C=C2\CSc3ccccc3C2=O)c1)Nc1nccs1`, the growth was 70%.
The figure for `O=C(/C=C/c1cccc([N+](=O)[O-])c1)c1ccc(O)c(CN2CCN(c3cc4c(cc3F)c(=O)c(C(=O)O)cn4C3CC3)CC2)c1` is 34.5%; for `COc1cc(C(=O)/C=C/c2cccnc2Nc2ccc(Cl)cc2)cc(OC)c1OC` it is -68.5% (active); for `COc1ccc(Nc2c3c4c(cccc4[nH]c2=O)C(=O)c2ccccc2-3)cc1` it is 28.6%.
Turning to `C=C(C)C1CC(O)C2(C)CCCC3C2C1CC(C)C3(C)CC/C(C)=C/C(O)C1CCC(=O)c2c(OC)cc(OC)cc21` (stereo not given), the growth was 55.6%.
The figure for `Cn1cc(-c2nonc2-c2cn(C)c3ccc(F)cc23)c2ccccc21` is 60.6%.
The figure for `CSc1nc(Nc2cccc(NC(=O)CCl)c2)c(C#N)c(-c2cccc([N+](=O)[O-])c2)n1` is 137%.
As to `CCN1CCN(c2nc(NCCCNc3ccnc4cc(Cl)ccc34)c3ccccc3n2)CC1`, the growth is 42.3%.
The figure for `COc1ccc(S(=O)(=O)N2CCCCCC2)cc1NC(=O)c1[nH]c(C)c2c1CCCCC2=O` is 15.3%; for `CC1=CC(=NN=c2cc(C)n([O-])c(C)c2)C=C(C)[N+]1=O` it is 85.8%; for `COc1ccc(C(=O)COc2ccc(/C=C3\Oc4ccc(OC)cc4C3=O)cc2)cc1` it is 119%.
Take `O=[N+]([O-])c1cnc(N2CCN(CC3CC3)CC2)nc1N1CCN(CC2CC2)CC1`: the growth is 102%.
The figure for `CSc1nc(NCc2ccccc2)c(C#N)c(-c2cccc([N+](=O)[O-])c2)n1` is 124%.
Regarding `COc1cccc(-c2nn(C(C)(C)C)cc2-c2ccnc(NCCCNS(=O)(=O)c3ccc(C)cc3)c2)c1`, the growth was 98.8%.
The figure for `CC(=O)c1nc2ccccc2n1CC(=O)c1cccc(Cl)c1` is 34.3%; for `OCC(O)c1nc2ccc3[nH]ncc3c2c2c1CCCC2` (stereo not given) it is 4.51% (active).
The figure for `CCOC(=O)n1cc(-c2nonc2-c2cn(C)c3ncccc23)c2cc(F)ccc21` is 80.8%; for `FC(F)(F)c1nc2c(NCc3ccc(-c4ccccc4)cc3)cccc2[nH]1` it is 79.2%; for `COC(=O)[C@]12CCC(C)(C)C[C@H]1[C@H]1C(=O)C[C@@H]3[C@@]4(C)c5c([nH]c6ccccc6c5=O)C(C)(C)[C@@H]4CC[C@@]3(C)[C@]1(C)CC2` it is 84.7%.
For the compound `O=C1NC(=Nc2ccc(O)cc2)S/C1=C\c1cccc(Cl)c1`, the growth was 97.3%.
The value for `Cn1cc(-c2nonc2-c2cn(C)c3ccc(F)cc23)c2cc(F)ccc21` was 85.9%; that for `COc1cc(-c2nn(-c3ccc(Br)cc3)cc2C(=O)O)ccc1O` was 125%.
In the case of `Cc1cc(NS(=O)(=O)c2ccc(-c3cnc(C4CC4)o3)cc2)ccc1Cl`, the growth was 54.3%.
With `O=C1C=C(OCC=C(Cl)Cl)C(=O)c2ccccc21`, the growth is 122%.
Take `COC(=O)c1ccc(Cn2cnc3c(N)ncnc32)cc1`: the growth was 86.3%.
Regarding `Cc1ccc(C2Oc3ccccc3C3CC(c4cccs4)=NN32)cc1` (stereo not given), the growth is 108%.
The figure for `O=S(=O)(Nc1ccc(Br)c(Cl)c1)c1ccc(-c2cnc(C3CC3)o2)cc1` is 51.5%.
In the case of `COc1cccc(NC(=O)c2sc3nc(C)c(C(C)=O)cc3c2N)c1`, the growth was 55.7%.
The value for `c1ccc(Cn2cc(-c3nc4ccccc4s3)c3cccnc32)cc1` was 118%.
